# Test results reported in PubChem BioAssay (NCATS).
# Inconclusive results are not listed. A call without a number means that no potency is given here. Unmarked numbers belong to inactive results. Activity calls are given as the source filed them. Calls follow the shape of the dose curve; as a rule, active = well fitted curve in the direction sought with a large enough effect; inconclusive = small, poorly fitted or top-dose-only effect, or another doubt; inactive = no such curve, though single readings can be large; an effect the other way counts as inactive or inconclusive.
# Legend:
# [1] = system: Zika virus NS2B-NS3 protease (unlinked complex); assay: Primary screen GU Rhodamine qHTS for Zika virus inhibitors: Unlinked NS2B-NS3 protease assay (AID 1347159); conditions: Recombinant ZIKV NS2B-NS3 protease, Rhodamine110 substrate fluorescence; series mostly up to 107 µM; also: nearly all actives have a fitted effect of over 60% in size; also: potency is read from the fitted curve at half-maximal effect
# How it was run: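 A qHTS format was used, with compound concentrations ranging up to 114 microM. Each compound was preincubated with 25 nM NS2B-NS3 protease, and the substrate was then added at 1.5 microM. Curves were fitted with a 4-parameter Hill model.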
# [2] = system: Zika virus NS2B-NS3 protease (linked construct); assay: Primary screen NINDS Rhodamine qHTS for Zika virus inhibitors (AID 1347160); conditions: purified NS2B-NS3 protease, Rhodamine110 substrate fluorescence; series mostly up to 57.1 µM; also: nearly all actives have a fitted effect of over 55% in size; also: potency is read from the fitted curve at half-maximal effect
# How it was run: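 Kinetic fluorescence (Ex 480 nm, Em 540 nm) over 15 min with 1.5 microM Rhodamine110 peptide and 25 nM linked protease.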
# [3] = Confirmatory screen NINDS Rhodamine qHTS for Zika virus inhibitors (AID 1347161); conditions: purified enzyme assay, Rhodamine110 substrate fluorescence, 15 min; series mostly up to 114 µM;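 also: purified Zika NS2B-NS3 protease with linked NS2B cofactor domain and Rhodamine110 peptide substrate; nearly all actives have a fitted effect of over 60% in size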
# How it was run: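 Rhodamine110-peptide cleavage (1.5 µM substrate) by 25 nM linked NS2B-NS3 enzyme at pH 8.0 (Tris, Tween 20), after 15 min RT preincubation with compounds; 15-min fluorescence change normalized to controls and Hill-fitted.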
# [4] = target: Lysine-specific demethylase 5B (Homo sapiens) (UniProt Q9UGL1); assay: Optimization screen for KDM5B Histone Demethylases FDH coupled qHTS against the LOPAC library (AID 1347166); conditions: KDM5B demethylation, FDH-coupled NADH fluorescence (FDH is formaldehyde dehydrogenase); series mostly up to 57.5 µM
# Lysine-specific demethylase 5B (Homo sapiens), sequence (Q9UGL1 whole entry, looked up): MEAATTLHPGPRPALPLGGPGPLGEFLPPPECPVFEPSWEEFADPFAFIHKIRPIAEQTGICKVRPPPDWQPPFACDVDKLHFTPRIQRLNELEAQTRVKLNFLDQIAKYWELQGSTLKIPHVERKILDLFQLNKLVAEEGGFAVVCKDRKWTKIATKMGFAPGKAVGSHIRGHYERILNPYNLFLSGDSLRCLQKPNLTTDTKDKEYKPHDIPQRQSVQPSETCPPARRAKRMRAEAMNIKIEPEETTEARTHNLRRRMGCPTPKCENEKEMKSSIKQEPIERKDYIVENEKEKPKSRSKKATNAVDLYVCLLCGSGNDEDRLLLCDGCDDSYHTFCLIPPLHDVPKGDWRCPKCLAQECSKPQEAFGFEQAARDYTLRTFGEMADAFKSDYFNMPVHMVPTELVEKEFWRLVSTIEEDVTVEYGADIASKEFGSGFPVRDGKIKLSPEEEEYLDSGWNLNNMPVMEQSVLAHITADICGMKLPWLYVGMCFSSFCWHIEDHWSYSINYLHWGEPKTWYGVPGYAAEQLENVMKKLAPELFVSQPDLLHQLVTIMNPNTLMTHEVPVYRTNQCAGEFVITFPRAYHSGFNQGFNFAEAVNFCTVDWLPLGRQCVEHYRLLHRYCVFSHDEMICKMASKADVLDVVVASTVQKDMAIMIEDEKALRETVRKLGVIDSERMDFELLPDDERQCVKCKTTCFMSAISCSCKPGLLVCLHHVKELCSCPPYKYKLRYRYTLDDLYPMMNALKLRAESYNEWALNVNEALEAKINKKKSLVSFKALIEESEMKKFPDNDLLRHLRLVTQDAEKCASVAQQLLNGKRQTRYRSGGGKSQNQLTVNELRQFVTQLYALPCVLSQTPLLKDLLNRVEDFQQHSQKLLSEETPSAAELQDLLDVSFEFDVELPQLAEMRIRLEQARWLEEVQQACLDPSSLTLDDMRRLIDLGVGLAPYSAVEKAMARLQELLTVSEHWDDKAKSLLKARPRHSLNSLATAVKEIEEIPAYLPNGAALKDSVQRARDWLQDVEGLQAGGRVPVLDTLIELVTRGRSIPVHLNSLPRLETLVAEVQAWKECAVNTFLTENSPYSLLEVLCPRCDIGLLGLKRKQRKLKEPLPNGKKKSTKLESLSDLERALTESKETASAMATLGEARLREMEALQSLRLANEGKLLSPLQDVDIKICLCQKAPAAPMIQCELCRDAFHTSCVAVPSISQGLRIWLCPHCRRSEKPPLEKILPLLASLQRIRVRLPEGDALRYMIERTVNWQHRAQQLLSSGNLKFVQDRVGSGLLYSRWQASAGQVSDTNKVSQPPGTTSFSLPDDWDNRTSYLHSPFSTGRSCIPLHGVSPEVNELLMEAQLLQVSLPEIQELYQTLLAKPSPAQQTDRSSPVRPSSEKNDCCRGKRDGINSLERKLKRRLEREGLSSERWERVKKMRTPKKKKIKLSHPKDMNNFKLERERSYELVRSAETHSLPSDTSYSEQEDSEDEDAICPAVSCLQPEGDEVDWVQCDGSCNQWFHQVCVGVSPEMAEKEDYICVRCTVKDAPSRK
# How it was run: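 KDM5BDeltaAP (200nM final) preincubated 10 min with compound, then 12.5uM H3K4Me3, 25uM a-ketoglutarate, ascorbate, Fe(II), NAD+ and FDH added; 50mM HEPES pH 7.5, 0.01% Tween-20. NADH fluorescence (340/450 nm) change over 30 min, room temperature.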
# [5] = Vero cells viability qHTS for Zika virus inhibitors (AID 1347167); conditions: cytotoxicity counter-screen (Zika); series mostly up to 45.9 µM
# How it was run: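 Counter-screen for cytotoxicity of hits from NS2B-NS3 protease qHTS. Overnight-attached cells (2.5 x 10^5 cells/mL, DMEM/4% FBS) were dosed in titration, incubated 24 to 48 hours, then assayed by CellTiter Glo.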
smiles,measurement,setting,value
CCN(CC)CCCS(=O)(=O)N[C@H](CCc1ccccc1)c1nc(Cc2ccc(Br)cc2)no1,Potency,[1],inactive
same,Potency,[2],inactive
c1ccc(-c2ccc(CNc3nc(-c4ccccn4)nnc3-c3ccccc3)cc2)cc1,Potency,[1],inactive
same,Potency,[2],inactive
Cc1cccc(C#Cc2cc(F)cc(C#N)c2)n1,Potency,[1],inactive
same,Potency,[2],inactive
O=C(NCCCCCCCCNC(=O)C(Cl)Cl)C(Cl)Cl,Potency,[1],inactive
same,Potency,[2],inactive
CC[N+]1(C/C2=C/CCCCCC2)CCC(NC(=O)C2c3cc(Cl)ccc3Oc3ccc(Cl)cc32)CC1 (configuration not stated),Potency,[1],inactive
same,Potency,[2],inactive
NS(=O)(=O)c1ccc(NC(=O)Nc2ccc(F)cc2)cc1,Potency,[1],inactive
same,Potency,[2],inactive
O=C(NCCN1CCN(c2cccc3ccc(O)cc23)CC1)c1ccc(F)cc1,Potency,[1],inactive
same,Potency,[2],inactive
Cc1c(C(=O)Nc2ccc(N3CCC(N4CCOCC4)CC3)c(C#N)c2)cnn1-c1ccc(Cl)cc1,Potency,[1],inactive
same,Potency,[2],inactive
COc1cccc(-c2cc(F)ccc2C2Cc3nc(N)nc(C)c3C(=O)N2)n1 (configuration not stated),Potency,[1],inactive
same,Potency,[2],inactive
O=C(c1ccc(Cl)cc1)N1CCN(c2ccnc3cc(Cl)ccc23)CC1,Potency,[1],inactive
same,Potency,[2],inactive
O=C(N[C@@H]1CCCc2c1cnn2-c1ccc(F)cc1F)c1ccccn1,Potency,[1],inactive
same,Potency,[2],inactive
Cc1[nH]c2ccccc2c1CCNC(=O)c1cccs1,Potency,[1],inactive
same,Potency,[2],inactive
C=C1C(=O)O[C@@H]2C=C(COC(C)=O)CC/C=C(\CO)CC[C@@H]12,Potency,[1],inactive
same,Potency,[2],inactive
CCCC(CCC)C(=O)NCc1ccc2c(cnn2-c2ccccc2OC)c1,Potency,[1],inactive
same,Potency,[2],inactive
CNCCCC1(c2ccccc2)OC(C)(C)c2ccccc21 (configuration not stated),Potency,[1],inactive
same,Potency,[2],inactive
C[C@@H]1O[C@@H](O[C@H]2[C@H](OC(=O)[C@]34CCC(C)(C)C[C@H]3C3=CCC5[C@@]6(C)C[C@H](O)[C@H](O[C@@H]7O[C@H](C(=O)O)[C@@H](O)[C@H](O)[C@H]7O)[C@@](C)(CO)C6[C@H](O)C[C@@]5(C)[C@]3(C)C[C@H]4O)O[C@@H](CO)[C@@H]2O)[C@H](O)[C@H](O)[C@H]1O[C@@H]1OC[C@@H](O)[C@H](O[C@H]2OC[C@](O)(CO)[C@H]2O)[C@H]1O (some centres not stated),"activity change, negative = inhibition",[1],13.4% [at 19.1 µM]
same,"activity change, negative = inhibition",[2],-5.61% [at 10.7 µM]
C=C[C@@]1(C)C=C2C(=O)C(O)=C3[C@](C)(C(=O)O)CC[C@@H]4C[C@]34[C@]2(O)C(=O)C1,Potency,[1],inactive
same,Potency,[2],inactive
Fc1ccc(-c2cncc(CN3CCN(c4cccc5c4OCCO5)CC3)c2)cc1,Potency,[1],inactive
same,Potency,[2],inactive
Cc1cc2sc(NC(=O)Cc3ccccc3)nc2cc1Cl,Potency,[1],inactive
same,Potency,[2],inactive
O=C(C(Cc1cccc(C(F)(F)F)c1)NS(=O)(=O)c1cc(F)c2c(c1)CCNC2)N1CCCC1 (configuration not stated),Potency,[1],inactive
same,Potency,[2],inactive
O=C(NC1CCC1)c1ccc(C#Cc2cccc(F)c2)nc1,Potency,[1],inactive
same,Potency,[2],inactive
O=C(N[C@H]1CCC[C@H](CO)C1)C1CCN(c2nc3cc(Cl)c(-c4ccc(Cl)cc4)cc3o2)CC1,Potency,[1],inactive
same,Potency,[2],inactive
COc1cc2nc(N3CCN(C(=O)c4ccco4)C4CCCCC43)nc(N)c2cc1OC (configuration not stated),Potency,[1],inactive
same,Potency,[2],inactive
O=C(NCC(=O)N1CCCC1)Nc1ccc2cnccc2c1,Potency,[1],inactive
same,Potency,[2],inactive
CC(C)S(=O)(=O)c1ccc2nccc(Nc3ccc4scnc4c3)c2c1,Potency,[1],inactive
same,Potency,[2],inactive
CCC/C=C/C=C/C1CC(O)C2(O)C(=O)OCC12 (configuration not stated),Potency,[2],20 µM (active)
CCC(C)c1ccc(NC(=O)Cn2cnc3c2c(=O)n(C)c(=O)n3C)cc1 (configuration not stated),Potency,[1],inactive
same,Potency,[2],inactive
O=C(c1ccc(OC(F)F)c(C#Cc2ccccn2)c1)N1Cc2cccnc2C1,Potency,[1],inactive
same,Potency,[2],inactive
C[C@H]1[C@H](/C=C/c2ccc(-c3ccccc3C#N)cn2)[C@@H]2[C@@H](C)OC(=O)[C@@H]2C[C@@H]1C,Potency,[1],inactive
same,Potency,[2],inactive
CC1(C)Oc2ncnc(N)c2N=C1c1ccc(C23CCC(CC(=O)O)(CC2)CC3)cc1,Potency,[1],50.1 µM (active)
same,Potency,[2],inactive
CCCCNc1ncc(-c2ccc(CN3CCOCC3)cn2)c(NC2CCC(O)CC2)n1 (configuration not stated),Potency,[1],inactive
same,Potency,[2],inactive
Fc1ccc2[nH]ccc2c1-c1nc(N2CCOCC2)c2sc(CN3CCN(CC4CC4)CC3)cc2n1,Potency,[1],inactive
same,Potency,[2],inactive
CC(=O)O[C@@H]1C[C@@]23C[C@@]24CC[C@H](O[C@@H]2OC[C@H](O)[C@H](O)[C@H]2O)C(C)(C)[C@@H]4CC[C@H]3[C@]2(C)[C@@H](O)C34O[C@H](C[C@@H](C)[C@@H]3[C@@]12C)[C@@H](C(C)(C)O)O4,Potency,[1],inactive
same,Potency,[2],inactive
CC(=O)N1CCN(CCOc2ccc(C3CCN(C4=Nn5c(nnc5C(F)(F)F)CC4)CC3)cc2)CC1,Potency,[1],inactive
same,Potency,[2],inactive
CC(C)n1c(=O)c(C(=O)NC2CC3CCC(C2)N3C[C@@H](O)CN(C)S(C)(=O)=O)cc2ccccc21 (some centres not stated),Potency,[1],inactive
same,Potency,[2],inactive
CC(=O)O[C@@H]1C2=C(O)C(=O)[C@](C)(OC(C)=O)C(=O)C2=CO[C@@]12O[C@@H](C)CC[C@H]2OC(C)=O,Potency,[1],inactive
same,Potency,[2],inactive
C=C1C(=O)O[C@@H]2[C@H]3C(C)=CC(=O)C3=C(C)[C@@H](OC(=O)/C(C)=C\C)[C@H](O)[C@@H]12,Potency,[1],inactive
same,Potency,[2],inactive
CC(=O)NC[C@H]1CN(c2ccc(N3CCSCC3)c(F)c2)C(=O)O1,Potency,[1],inactive
same,Potency,[2],inactive
FC(F)(F)c1ccc(/C=C/c2nc(COc3ccc(CCCCn4ccnn4)cc3)co2)cc1,Potency,[1],inactive
same,Potency,[2],inactive
C[C@@H]1CCCN1CCc1cc2cc(-c3ccc(C#N)cc3)ccc2o1,Potency,[2],inactive
OC(CC1c2ccccc2-c2cncn21)C1CCCCC1 (configuration not stated),Potency,[1],inactive
same,Potency,[2],inactive
CC1(C)CCCC2(C)C1C(=O)C=C(C(=O)O)C2(O)C(=O)O (configuration not stated),Potency,[1],inactive
same,Potency,[2],inactive
O=C(NCc1ccccc1-c1ccccc1C(=O)NCCc1ccccn1)OCc1ccccc1,Potency,[1],inactive
same,Potency,[2],inactive
O=C(NCc1cccs1)c1cc2nc(-c3ccco3)cc(C(F)(F)Cl)n2n1,Potency,[2],inactive
CN1CC[C@@H](c2c(O)cc(O)c3c(=O)cc(-c4ccc(C(F)(F)F)cc4Cl)oc23)[C@@H]1CO,Potency,[1],inactive
same,Potency,[2],inactive
C=C(C)Cn1c(SCC(=O)c2cccs2)nc2sc3c(c2c1=O)CCCC3,Potency,[1],inactive
same,Potency,[2],inactive
C=C1C(=O)O[C@@H]2[C@H]1CC[C@H](C)[C@]1(CCC(=O)O1)C2(C)O (some centres not stated),Potency,[1],inactive
same,Potency,[2],inactive
CCc1cc(C(N)=O)ccc1-n1nc(C(C)C)c2c(-n3cnc(-c4cnn(C)c4)c3)ccnc21,Potency,[1],inactive
same,Potency,[2],inactive
C=C1C(=O)O[C@@H]2C[C@H](C)[C@@H]3CC(=O)[C@H](O)[C@@]3(C)C[C@H]12,Potency,[1],inactive
same,Potency,[2],inactive
COC1C(O)C(OC2CCC3(C)C(CCC45CCC6C7(COC(=O)C7)OC4(O)C6(C)CCC35)C2)OC(C)C1OC1OC(CO)C(OC2OC(CO)C(O)C(O)C2O)C(O)C1O (configuration not stated),Potency,[1],inactive
same,Potency,[2],inactive
CC(C)(C)c1ccc(C(=O)Nc2cn3cc(-n4ccnc4)ccc3n2)cc1,Potency,[1],inactive
same,Potency,[2],inactive
COC(=O)c1ccnc(-c2cc(C(=O)Nc3ccc(C4(N)CC4)cc3)ccn2)c1,Potency,[2],inactive
O=C(NCCCc1ccccc1)c1cccc(-c2cc(O)c3ncccc3c2)c1,Potency,[1],89.1 µM (active)
same,Potency,[2],inactive
same,Potency,[3],inactive
Nc1nc(NC2CC2)cc(-c2cccc(Cl)c2Cl)n1,Potency,[2],inactive
O=C(Nc1ccccc1)N1CCN(c2nc(-c3ccccc3)ns2)CC1,Potency,[1],inactive
same,Potency,[2],inactive
CN(C)S(=O)(=O)c1ccc(NC(=S)N2CCC(C(O)(c3ccccc3)c3ccccc3)CC2)cc1,Potency,[1],inactive
same,Potency,[2],inactive
CCCC1(CCC)CCC2(CCN(CCCN(CC)CC)C2)CC1,Potency,[1],inactive
same,Potency,[2],inactive
CC1(C)CC[C@]2(C(=O)O)CC[C@]3(C)C(=CCC4[C@@]5(C)C[C@@H](O)[C@H](O)C(CO)(CO)C5CC[C@]43C)C2[C@@H]1O (some centres not stated),Potency,[1],inactive
same,Potency,[2],inactive
COCCN(C(=O)c1cc(OC)c(OC)c(OC)c1)c1nc(-c2ccccc2)cs1,Potency,[1],inactive
same,Potency,[2],inactive
CN[C@H]1CC[C@@H](c2ccc(Cl)c(Cl)c2)c2ccccc21,outcome,[4],inactive
NCCCC(=O)O,outcome,[4],inactive
CCC(CC)(NC(=O)C(C)C)C(=O)N[C@@H](CCCN=C(N)N)C(=O)NC1(C(=O)NC(c2ccc(F)cc2)c2ccc(F)cc2)CCCC1,outcome,[5],inactive
